# Screen size: about 5,500 compounds; about 2,000 (36%) were called active. About 18% were inconclusive and are not listed. Some of the results follow. Values without a mark were called inactive. Rule as the data show it: active = normalized growth mostly below about 0.91 (no sharp cut-off); inconclusive = no clear call, values can overlap the other calls; inactive = mostly above about 0.92.
# Assay: chemical genetic growth profiling, strain panel (AID 1159580);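 also: tested at 20 µM; growth read once vehicle control cultures reached saturation at 30 °C; 1 = growth at the plate median or of vehicle wells; lower values mean less growth of the strain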
# Details: growth OD
# [1] = S. cerevisiae deletion strains, locus YAL013W, strain DEP1, active compounds read low
# [2] = S. cerevisiae deletion strains, locus YDR150W, strain NUM1, active compounds read low
# [3] = S. cerevisiae deletion strains, locus YGR078C, strain PAC10, active compounds read low
# [4] = S. cerevisiae deletion strains, locus YMR307W, strain GAS1, active compounds read low
# [5] = S. cerevisiae deletion strains, locus YNL322C, strain KRE1, active compounds read low
structure (smiles),measurement,setting,value
CO[C@@H]1C[C@@H](C[C@H]2CC[C@H](C)[C@H]([C@@H](C)C(=O)O)O2)O[C@]2(O[C@](C)([C@H]3CC[C@@](C)(C4O[C@@H](C5O[C@@](O)(CO)[C@H](C)C[C@@H]5C)C[C@@H]4C)O3)C[C@H]2C)[C@@H]1C (some centres undefined),normalized growth,[1],1.03
same,normalized growth,"S. cerevisiae deletion strains, locus YBR021W, strain FUR4, active compounds read low",1.19 [resistant] (active)
same,normalized growth,"S. cerevisiae deletion strains, locus YBR229C, strain ROT2, active compounds read low",1.04
same,normalized growth,"S. cerevisiae deletion strains, locus YCL029C, strain bik1, active compounds read low",0.955
same,normalized growth,"S. cerevisiae deletion strains, locus YDL035C, strain GPR1, active compounds read low",1.03
same,normalized growth,"S. cerevisiae deletion strains, locus YDL074C, strain BRE1, active compounds read low",1.01
same,normalized growth,"S. cerevisiae deletion strains, locus YDL101C, strain DUN1, active compounds read low",1.01
same,normalized growth,"S. cerevisiae deletion strains, locus YDL134C, strain PPH21, active compounds read low",1.01
same,normalized growth,"S. cerevisiae deletion strains, locus YDL185W, strain tfp1, active compounds read low",0.99
same,normalized growth,"S. cerevisiae deletion strains, locus YDL192W, strain arf1, active compounds read low",0.961
same,normalized growth,"S. cerevisiae deletion strains, locus YDR101C, strain arx1, active compounds read low",0.977
same,normalized growth,[2],1.04
same,normalized growth,"S. cerevisiae deletion strains, locus YDR162C, strain NBP2, active compounds read low",1.01
same,normalized growth,"S. cerevisiae deletion strains, locus YDR318W, strain mcm21, active compounds read low",0.966
same,normalized growth,"S. cerevisiae deletion strains, locus YDR388W, active compounds read low",0.981
same,normalized growth,"S. cerevisiae deletion strains, locus YDR502C, strain sam2, active compounds read low",0.99
same,normalized growth,"S. cerevisiae deletion strains, locus YEL061C, strain CIN8, active compounds read low",1.02
same,normalized growth,"S. cerevisiae deletion strains, locus YER110C, active compounds read low",1.03
same,normalized growth,"S. cerevisiae deletion strains, locus YER155C, strain BEM2, active compounds read low",1.08 [resistant] (active)
same,normalized growth,"S. cerevisiae deletion strains, locus YER167W, strain BCK2, active compounds read low",1.02
same,normalized growth,"S. cerevisiae deletion strains, locus YGL078C, strain dbp3, active compounds read low",0.976
same,normalized growth,"S. cerevisiae deletion strains, locus YGL086W, strain mad1, active compounds read low",0.97
same,normalized growth,"S. cerevisiae deletion strains, locus YGL248W, strain PDE1, active compounds read low",1.01
same,normalized growth,[3],1.02
same,normalized growth,"S. cerevisiae deletion strains, locus YGR135W, strain pre9, active compounds read low",0.984
same,normalized growth,"S. cerevisiae deletion strains, locus YGR229C, strain SMI1, active compounds read low",1.02
same,normalized growth,"S. cerevisiae deletion strains, locus YGR252W, strain gcn5, active compounds read low",1.06
same,normalized growth,"S. cerevisiae deletion strains, locus YHR030C, strain SLT2, active compounds read low",1.03
same,normalized growth,"S. cerevisiae deletion strains, locus YHR079C, strain IRE1 (second series), active compounds read low",0.968
same,normalized growth,"S. cerevisiae deletion strains, locus YHR094C, strain hxt1, active compounds read low",0.992
same,normalized growth,"S. cerevisiae deletion strains, locus YHR129C, strain ARP1, active compounds read low",1.06
same,normalized growth,"S. cerevisiae deletion strains, locus YHR200W, strain rpn10, active compounds read low",0.968
same,normalized growth,"S. cerevisiae deletion strains, locus YIL066C, strain RNR3, active compounds read low",1.01
same,normalized growth,"S. cerevisiae deletion strains, locus YIL073C, strain SPO22, active compounds read low",0.984
same,normalized growth,"S. cerevisiae deletion strains, locus YIL125W, strain kgd1, active compounds read low",0.982
same,normalized growth,"S. cerevisiae deletion strains, locus YIR030C, strain dcg1, active compounds read low",0.982
same,normalized growth,"S. cerevisiae deletion strains, locus YJL095W, strain BCK1, active compounds read low",0.997
same,normalized growth,"S. cerevisiae deletion strains, locus YJL134W, strain LCB3, active compounds read low",1.03
same,normalized growth,"S. cerevisiae deletion strains, locus YJL168C, strain set2, active compounds read low",0.993
same,normalized growth,"S. cerevisiae deletion strains, locus YJL187C, strain SWE1 (second series), active compounds read low",1.01
same,normalized growth,"S. cerevisiae deletion strains, locus YJR043C, strain POL32, active compounds read low",1.02
same,normalized growth,"S. cerevisiae deletion strains, locus YJR075W, strain HOC1, active compounds read low",1
same,normalized growth,"S. cerevisiae deletion strains, locus YKL009W, strain mrt4, active compounds read low",0.98
same,normalized growth,"S. cerevisiae deletion strains, locus YKL068W, active compounds read low",1.01
same,normalized growth,"S. cerevisiae deletion strains, locus YKL085W, strain MDH1 (second series), active compounds read low",0.978
same,normalized growth,"S. cerevisiae deletion strains, locus YKL085W, strain MDH1, active compounds read low",0.978
same,normalized growth,"S. cerevisiae deletion strains, locus YKL190W, strain CNB1, active compounds read low",1.02
same,normalized growth,"S. cerevisiae deletion strains, locus YKR001C, strain vps1, active compounds read low",1.02
same,normalized growth,"S. cerevisiae deletion strains, locus YLR039C, strain RIC1, active compounds read low",1.35 [resistant] (active)
same,normalized growth,"S. cerevisiae deletion strains, locus YLR058C, strain SHM2, active compounds read low",1.02
same,normalized growth,"S. cerevisiae deletion strains, locus YLR102C, strain apc9, active compounds read low",0.997
same,normalized growth,"S. cerevisiae deletion strains, locus YLR262C, strain YPT6, active compounds read low",1.45 [resistant] (active)
same,normalized growth,"S. cerevisiae deletion strains, locus YLR268W, strain sec22, active compounds read low",0.929
same,normalized growth,"S. cerevisiae deletion strains, locus YLR330W, strain CHS5, active compounds read low",1.04
same,normalized growth,"S. cerevisiae deletion strains, locus YLR342W, strain FKS1 (second series), active compounds read low",1.03
same,normalized growth,"S. cerevisiae deletion strains, locus YLR371W, strain rom2, active compounds read low",0.999
same,normalized growth,"S. cerevisiae deletion strains, locus YLR418C, strain cdc73, active compounds read low",1.02
same,normalized growth,"S. cerevisiae deletion strains, locus YML016C, strain PPZ1, active compounds read low",1.03
same,normalized growth,"S. cerevisiae deletion strains, locus YML032C, strain rad52, active compounds read low",0.986
same,normalized growth,"S. cerevisiae deletion strains, locus YML124C, strain tub3, active compounds read low",0.983
same,normalized growth,"S. cerevisiae deletion strains, locus YMR078C, strain ctf18, active compounds read low",1.03
same,normalized growth,"S. cerevisiae deletion strains, locus YMR223W, strain ubp8, active compounds read low",0.994
same,normalized growth,"S. cerevisiae deletion strains, locus YMR263W, strain SAP30, active compounds read low",1.01
same,normalized growth,[4],1.17
same,normalized growth,"S. cerevisiae deletion strains, locus YNL067W, strain RPL9B, active compounds read low",1.01
same,normalized growth,"S. cerevisiae deletion strains, locus YNL128W, strain TEP1, active compounds read low",1.04
same,normalized growth,"S. cerevisiae deletion strains, locus YNL153C, strain GIM3, active compounds read low",0.999
same,normalized growth,"S. cerevisiae deletion strains, locus YNL233W, strain BNI4, active compounds read low",0.996
same,normalized growth,"S. cerevisiae deletion strains, locus YNL250W, strain rad50, active compounds read low",0.966
same,normalized growth,"S. cerevisiae deletion strains, locus YNL271C, strain bni1, active compounds read low",1.01
same,normalized growth,"S. cerevisiae deletion strains, locus YNL298W, strain CLA4, active compounds read low",0.989
same,normalized growth,"S. cerevisiae deletion strains, locus YNL307C, strain MCK1, active compounds read low",1.01
same,normalized growth,[5],1.02
same,normalized growth,"S. cerevisiae deletion strains, locus YNR052C, strain pop2, active compounds read low",0.976
same,normalized growth,"S. cerevisiae deletion strains, locus YOL006C, strain TOP1, active compounds read low",0.814
same,normalized growth,"S. cerevisiae deletion strains, locus YOL012C, strain htz1",1.61
same,normalized growth,"S. cerevisiae deletion strains, locus YOL147C, strain pex11, active compounds read low",0.989
same,normalized growth,"S. cerevisiae deletion strains, locus YOR061W, strain CKA2, active compounds read low",1.02
same,normalized growth,"S. cerevisiae deletion strains, locus YOR069W, strain VPS5, active compounds read low",1.03
same,normalized growth,"S. cerevisiae deletion strains, locus YOR136W, strain idh2, active compounds read low",0.976
same,normalized growth,"S. cerevisiae deletion strains, locus YOR144C, strain elg1, active compounds read low",0.988
same,normalized growth,"S. cerevisiae deletion strains, locus YOR184W, strain ser1, active compounds read low",0.975
same,normalized growth,"S. cerevisiae deletion strains, locus YOR316C, strain cot1, active compounds read low",0.99
same,normalized growth,"S. cerevisiae deletion strains, locus YPL055C, strain LGE1, active compounds read low",1.03
same,normalized growth,"S. cerevisiae deletion strains, locus YPL241C, strain CIN2, active compounds read low",1.04
same,normalized growth,"S. cerevisiae deletion strains, locus YPR119W, strain clb2, active compounds read low",0.99
same,normalized growth,"S. cerevisiae deletion strains, locus YPR141C, strain kar3, active compounds read low",0.986
same,normalized growth,"S. cerevisiae deletion strains, locus YPR163C, strain tif3, active compounds read low",1.01
same,normalized growth,"S. cerevisiae deletion strains, locus YPR167C, strain met16, active compounds read low",0.977
same,normalized growth,"S. cerevisiae deletion strains, strain wtn01, active compounds read low",0.969
same,normalized growth,"S. cerevisiae strains, strain wild type, active compounds read low",1
COC(=O)[C@@H](N)CCCN=C(N)N[N+](=O)[O-],normalized growth,[1],0.999
same,normalized growth,"S. cerevisiae deletion strains, locus YAL040C, strain CLN3, active compounds read low",1
same,normalized growth,"S. cerevisiae deletion strains, locus YCL061C, strain MRC1 (second series), active compounds read low",1
same,normalized growth,[2],1.01
same,normalized growth,"S. cerevisiae deletion strains, locus YDR363W, strain ESC2, active compounds read low",1.01
same,normalized growth,"S. cerevisiae deletion strains, locus YER002W, strain NOP16, active compounds read low",0.991
same,normalized growth,[3],1.01
same,normalized growth,[4],0.986
same,normalized growth,"S. cerevisiae deletion strains, locus YNL175C, strain NOP13, active compounds read low",1
same,normalized growth,"S. cerevisiae deletion strains, locus YNL197C, strain WHI3, active compounds read low",0.994
same,normalized growth,"S. cerevisiae deletion strains, locus YNL224C, strain SQS1, active compounds read low",1
same,normalized growth,[5],1.02
same,normalized growth,"S. cerevisiae deletion strains, locus YOR083W, strain WHI5 (second series), active compounds read low",1

# Source: PubChem BioAssay AID1159580 (chemical genetic matrix, 2015)
